In the OligoGym collection:

Molecular target: MRPL14
Assay: pooled miR-30 sensor sort-seq; sequence = guide strand
Details: shRNA
Note: reference of the scale not given here.

Row | Sequence | sensor-assay potency score (higher = more potent)
1 | TGTTGGAGTCGAATCTGGGGGT | -0.258
2 | ATTCTTCTTATAGACATGGATG | -1.46
3 | TTGCCCACTCCATTCTTCTTAT | -0.852
4 | TTATAGACATGGATGCAGCGAG | -0.0779
5 | TTCTTATAGACATGGATGCAGC | -1.01
6 | TAGTATCTGGTCGCCCACCTTG | -1.26

Molecular target: MRPL21
Assay: as above
Details: shRNA

Row | Sequence | sensor-assay potency score (higher = more potent)
7 | TTCATTTCCAATTAAGATCAGG | -0.523
8 | TCTGTGAATTGAACCTTCGAGA | -0.658
9 | TTGAAGTTTTTCCTTTTCCTGA | -0.489
10 | TATCCGGAGGACAGTCTGCGGG | -1.15
11 | TCGAACAAGATCCTTTCCGAGG | -1.49
12 | TTTAGGAACATATCCTGGTAGA | -0.392
13 | AATTGAACCTTCGAGAAGCAGA | -0.954
14 | TTATCCGGAGGACAGTCTGCGG | -1.53
15 | TTTTAGGAACATATCCTGGTAG | 0.0621
16 | TTCTACTCGAACAAGATCCTTT | 0.318
17 | TTCTTCTTGAAGTTTTTCCTTT | -0.465
18 | TATCCTGGTAGATATGAAGTGC | -0.473

Molecular target: MRPL30
Assay: as above
Details: shRNA

Row | Sequence | sensor-assay potency score (higher = more potent)
19 | ATTCTTGTGAACTTGAGGGGTA | -0.0278
20 | TTCAATTTTGCATTCACTGAAG | -0.704
21 | TATTCTGGTAACAATATGCAGT | -0.632
22 | TTTTTCTAATCCAAGCATCTTT | -0.539
23 | TTTGTCACAGTCTGTAGTCTGC | -0.242
24 | TTAAATAAAAACAATTTGCATT | -0.896
25 | TCACAGTCTGTAGTCTGCCTGG | -0.534
26 | TATTCTTGTGAACTTGAGGGGT | 0.0626
27 | TAGACATGTTCTCCTCTGCTGG | -0.684
28 | TTTGTGACGAATCCAATCTGTA | -0.546

Molecular target: MRPS18C
Assay: as above
Details: shRNA

Row | Sequence | sensor-assay potency score (higher = more potent)
29 | TACCTGTTGTGAACAACCTCTT | 0.47
30 | TTTGAGCTCTCTTAATTGCTTT | -0.321
31 | ATACCTGTTGTGAACAACCTCT | -0.0858
32 | TACCAAGTGTGTCAACTTCTTC | -0.886
33 | TTGTGAACAACCTCTTCTCCAA | -0.0976
34 | TTGAGCTCTCTTAATTGCTTTT | -1.05
35 | TTTCTTCCCACAAAGACCTGTA | 0.204
36 | TAGGGTCCTTGAGATATGCAGG | -0.899
37 | TTTCTTTCTGTTTCTTCCCACA | -1.1
38 | TGCTTTTGTGATTTCTTTCTGT | 0.125
39 | TGTGATTTCTTTCTGTTTCTTC | 0.701
40 | ATTTCTTTCTGTTTCTTCCCAC | 0.584
